Bioassay records as filed in PubChem.
aSyn 5UTR act: Activators via SNCA 5'UTR binding, MLPCN; alpha-synuclein 5'UTR reporter, activators screen; activity score, % (tested at 7.5 µM), hits read low; hit rate 7.1% among 300,000; in the data active = activity score below about -60%
Numbers without * were called inactive. Only a sample is shown.

SMILES	aSyn 5UTR act
CSc1nnc(-c2cc3c(s2)-c2ccccc2CC3)o1	-169*
CN(C)c1ccc(C(=O)/C=C/c2ccc(Br)cc2)cc1	-79*
O=[N+]([O-])c1ccccc1S(=O)(=O)c1ccccc1[N+](=O)[O-]	-62*
COc1ccc(OCc2cc(C(=O)N3CCCC(O)C3)no2)c2ccccc12 (stereo not drawn)	-104*
O=C(Nc1cc(-c2ccccc2)[nH]n1)c1ccccc1F	-207*
CN(C)S(=O)(=O)c1ccc(C(=O)Nc2ccccn2)cc1	-70*
CC1CCC/C(=C\Nc2ccc(C(=O)O)cc2)C1=O (stereo not drawn)	-121*
Cc1ccc(N2C(=O)CC(SCC(=O)Nc3ccc(S(N)(=O)=O)cc3)C2=O)cc1 (stereo not drawn)	-76*
Cc1ccc(/C(N)=N/OC(=O)/C=C/c2ccccc2)cc1	-63*
CCC(Oc1ccccc1)C(=O)Nc1nc2ccccc2[nH]1 (stereo not drawn)	-66*
Cc1cccc(NC(=S)N/N=C/c2c[nH]c3ccccc23)c1	-65*
COc1ccc2c(=O)c(C(=O)NCCc3ccccc3)c[nH]c2c1	-169*
Nc1cccc(-c2cnc3ccccc3n2)c1	-99*
CCOc1ccc(C(=O)N[C@H](C(=O)Nc2cccc(S(=O)(=O)N3CCCCC3)c2)C(C)C)cc1	76
C#Cc1cccc(NC(=O)CSc2nnc(-c3ccc(C(F)(F)F)cn3)o2)c1	-124*
C=CCN1C(=O)/C(=C/c2ccc(N(C)C)cc2)S/C1=N\c1nnc(CC)s1	-65*
Nc1c(-c2ccc(Cl)cc2)cnn1-c1cccc(C(F)(F)F)c1	-102*
CC(/C=N/NC(=O)C(O)c1ccccc1)=C\c1ccccc1 (stereo not drawn)	-81*
N/C(=N\OC(=O)c1ccc(Br)cc1)c1cccc([N+](=O)[O-])c1	-179*
CC(C)(C)OC(=O)N/N=C\c1ccc[nH]1	-77*
CCCNC(=O)c1ccc(N2CCC3(CC2)CC(c2ccccc2)=NO3)c(NC(=O)c2ccccc2)c1	59
Cc1ccc(-n2nc3cc(C)c(NC(=S)NC(=O)/C=C/c4ccco4)cc3n2)cc1	-257*
CC(C)NC(=S)NC(=O)/C=C/c1ccc(F)cc1	-64*
CC(=O)Nc1ccc2nc(NC(=O)c3cccnc3)sc2c1	-92*
Cc1ncsc1C(=O)Nc1nc2c(s1)CCCC2	-159*
SMILES	aSyn 5UTR act
NNc1nc(-c2ccccc2)cs1	-92*
COc1ccccc1NC(=S)NNC(=O)c1ccc(O)cc1	-106*
CCn1cc(C(=O)NC(=S)Nc2ccccc2[N+](=O)[O-])cn1	-94*
CCc1cc(C=NC2CCCCC2)c(O)s1	-174*
Cc1cnc(NCCc2ccccc2)s1	-63*
CCOC(=O)c1oc2ccc(/C=N/O)c(Cl)c2c1C	-140*
CC1CCCN(C(=S)NCCc2ccccc2)C1 (stereo not drawn)	-102*
Cc1ccc(NC(=O)c2noc3c2CCCCC3)cc1	-117*
N#C/C(=C/c1ccc([N+](=O)[O-])cc1)C(=O)Nc1ccccc1O	-134*
O=C(Nc1nccs1)c1ccc(COc2c(F)c(F)cc(F)c2F)cc1	-107*
COCCN1CN=C(Nc2nc3ccccc3o2)NC1	-83*
C/C(=N/N=C(\C)c1ccccc1O)c1ccccc1O	-115*
O=C(Nc1cccnc1)c1ccc(CN2CCc3ccccc3C2)cc1	-68*
Cc1ccc(-n2nnnc2Sc2nc([N+](=O)[O-])nn2C)cc1	-71*
Cc1ccc(C(=O)Nc2ncccc2S(=O)(=O)c2ccccc2)cc1	-154*
O=C(Nc1ccc2c(c1)C(=O)OC2)c1ccc(F)cc1F	-63*
O=C(/C=C/Nc1ccc(Br)cc1F)c1ccccc1	78
Cc1ccc(C(=O)NCCc2nnc(SCC(=O)Nc3nc(-c4ccccc4)cs3)n2C)cc1	-65*
O=C(NC(=S)Nc1ccccc1[N+](=O)[O-])c1ccccc1Cl	-94*
CCCN1CCc2c(sc(NC(=S)NC(=O)c3ccccc3)c2C#N)C1	-140*
c1ccc(N2CCN(c3ncccn3)CC2)cc1	-68*
O=C(CCSc1ccccn1)Nc1ccc(Br)cc1	-153*
Cc1cnc(NC(=O)c2cccs2)s1	-82*
Cc1cc(C(=O)Nc2cccc(-c3ccc(N4CCOCC4)nn3)c2)ccc1[N+](=O)[O-]	-110*
COc1ccc(-n2nc3cc(C)c(N)c(Br)c3n2)cc1	-89*
SMILES	aSyn 5UTR act
O=C(c1ccc2c3n(nc2c1)-c1ccc(Cl)cc1CO3)N1CCOCC1	-109*
Cc1nc2ccc(N)cc2c(=O)n1Cc1ccc(Cl)cc1	-74*
Cn1cccc1C(=O)NNC(=O)COc1ccccc1F	-87*
COc1ccc2c(c1)C1OCCC1C(c1ccco1)N2 (stereo not drawn)	-76*
Cc1ccc(-c2nnc(-c3ccc4c(c3)OCO4)o2)cc1	-116*
CCc1ccc(/C=C2\SC(=S)N(CCC(=O)Nc3cc(C)on3)C2=O)cc1	69
CCN(CC)CCCNc1ccc(-c2nnc(-c3ccc(OCC(C)C)cc3)o2)cn1	121
CCN(CC)CCNC(=O)/C(=C/c1cn(C)c2ccccc12)NC(=O)c1ccc(OC)c(OC)c1	-64*
CCNC(=S)N/N=C/c1sc(N2CCCCC2)nc1-c1cccs1	-102*
CN(C)Cc1c(C(=O)N/N=C/c2ccccc2OCc2c(F)cccc2Cl)nnn1-c1nonc1N	-72*
COc1ccc(C(=O)Nc2cc(Cl)cc(Cl)c2)c(OC)n1	-114*
